Compounds without any hit were thinned out: in the full panel of roughly 79,000, 15% have a hit. The source made the active and inactive calls. Rule as the data show it: active = growth inhibition above about 70%; inactive = the rest.

The test is described as follows: NCI Yeast Anticancer Drug Screen. Data for the bub3 strain (AID 167). Conditions: S. cerevisiae bub3 mutant strain, at 5.0 µM (retest, dose inferred, filed as 0.5), stronger effect = higher value. In short, it runs like this: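 Part of a panel of yeast mutants defective in DNA damage repair or cell cycle regulation. Each strain is grown with compound, and inhibition is calculated relative to solvent-treated cultures.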
With `O=C(OC1C2CCC2C2CC21)c1ccc([N+](=O)[O-])cc1[N+](=O)[O-]` (centres undefined), the growth inhibition was -5% (inactive).
With `N#CCc1nc2c(s1)C(=O)c1ccccc1C2=O`, the growth inhibition was 55% (inactive).
Under `CC1=C(C(=S)Nc2ccc(Cl)c(C(=O)OC(C)C)c2)SCCO1` stands 26% (inactive).
`O=C1C(Cl)=C(c2ccc([N+](=O)[O-])cc2)C(=O)c2c(O)cccc21`: the growth inhibition was 99% (active).
With `CCOc1ccc2nc(C)cc(C)c2c1` the figure was -8% (inactive); with `CN(C)CC(O)c1cc(-c2ccc(Cl)cc2)nc2c(Cl)cc(Cl)cc12` (centres undefined), 8% (inactive).
Consider `CCCC(=S)N1CCOCC1`, for which the growth inhibition was -1% (inactive).
Under `C/C(=C/CC1CCC2C3=CCC4CC(O)CCC4(C)C3CCC12C)C(C)C(C)C` (centres undefined) stands -2% (inactive); under `NCC(O)CSc1ccc(Cl)c(Cl)c1` (centres undefined), 3% (inactive).
Regarding `CCCCCCCCC(=O)NCCCNCCCNC(=O)CCCCCCCC`, the growth inhibition is -28% (inactive).
With `O=C1c2ccc(O)cc2C(=O)c2c1ccc(O)c2O` the figure was 37% (inactive).
Under `Clc1nc(Cl)c(Cl)c(-c2ccccc2)n1` stands 12% (inactive); under `Cc1ccc(-c2c(C#N)c(-c3ccc(Cl)cc3)c(C#N)c(=O)n2NS(=O)(=O)c2ccccc2)cc1`, 52% (inactive).
With `CC(CCC(=O)O)(c1cc(Br)c(O)c(Br)c1)c1cc(Br)c(O)c(Br)c1` the figure was -3% (inactive); with `N#CC(C(=O)CCCC(=O)Nc1ccc(Cl)cc1)c1ccccc1Cl` (centres undefined), 1% (inactive); with `Cc1ccc(S(=O)(=O)S/C(=N\c2ccccn2)Nc2ccccn2)cc1`, 95% (active).
With `NC(=O)C1CCCN1C(=O)C1CCCN(Cc2cc(CN3CCCC(C(=O)N4CCCC4C(N)=O)C3)cc(CN3CCCC(C(=O)N4CCCC4C(N)=O)C3)c2)C1` (centres undefined), the growth inhibition was -23% (inactive).
With `O=C(/C=C\c1cccc2ccccc12)c1ccccn1` the figure was 20% (inactive); with `COC(=O)c1cccc2c1C(=O)c1ccccc1-2`, -23% (inactive).
Under `Cn1c(=S)c2[nH]c(SCCN3CCCCC3)nc2n(C)c1=O` stands 37% (inactive).
`CN(C)CCCSc1c2ccccc2nc2cccc([N+](=O)[O-])c12`: the growth inhibition was 14% (inactive).
Under `CCCCCCCCN(CCCCCCCC)CC(O)c1cc(-c2ccc(Cl)cc2)nc2c(Cl)cccc12` (centres undefined) stands 2% (inactive); under `CCCCCCCCCCCCS`, 2% (inactive).
With `COC(=O)c1nc(=S)[nH]c(C(=O)OC)c1C(=O)c1ccc([N+](=O)[O-])cc1` the figure was 5% (inactive); with `Cc1[nH]c2ccccc2c1C1=CC2(C)Nc3ccccc3C2C(C)(C)C1` (centres undefined), 10% (inactive).
Under `CCCCCCCCN(CCCCCCCC)CC(O)c1cc(-c2ccc(OC)cc2)nc2cc(Cl)ccc12` (centres undefined) stands 12% (inactive); under `O=C(CC(C[N+](=O)[O-])c1ccc2c(c1)OCO2)c1ccccc1` (centres undefined), 18% (inactive).
As for `CN(C)CCN(C)CCC(=O)/C=C/c1ccccc1`, the growth inhibition is 99% (active).
With `NC(N)=NC(N)=Nc1ccc(-c2ccccc2)cc1` the figure was -1% (inactive); with `O=[N+]([O-])c1ccccc1NCCO`, 3% (inactive).
With `Cn1c2c(c3ccccc31)CCN(CCN1CCN(c3cccc(Cl)c3)CC1)C2=O`, the growth inhibition was -17% (inactive).
Under `CC(=O)Oc1c2c(c(C)c3ccccc13)C(=O)c1cccnc1C2=O` stands 4% (inactive); under `O=C(/C(=C/c1ccc2c(c1)OCO2)c1ccccc1)c1ccc(OCCN2CCCC2)cc1`, -7% (inactive).
Take `O=C1C(=O)c2cc(Cl)ccc2-c2ccc(Cl)cc21`: the growth inhibition is 56% (inactive).
Under `C/C(=N/NC(=O)Nc1ccc(N=Nc2ccccc2)cc1)c1cccnc1` stands 7% (inactive); under `CC(Cl)C(=O)Nc1cc2ccccc2oc1=O` (centres undefined), -5% (inactive); under `CC(C)c1ccc2c(c1)CCC1C(C)(CN)CCCC21C` (centres undefined), 10% (inactive).
With `CN(NC1OC(=O)c2ccccc21)c1ccc(C(F)(F)F)cc1[N+](=O)[O-]` (centres undefined) the figure was 43% (inactive).
With `CCCC(CC)c1c(O)c(O)c(C(CC)CCC)c(C(CC)CCC)c1C(CC)CCC` (centres undefined) the figure was -1% (inactive).
